# Results reported in PubChem BioAssay AID1159580 (chemical genetic matrix, 2015).
# About 2,000 (36%) of roughly 5,500 compounds were called active. About 18% were inconclusive and are not listed. This is one part of the list. A number with no mark means an inactive call. No stated cut-off is given here; in the data, active means normalized growth mostly below about 0.91 (no sharp cut-off); inconclusive means no clear call, values can overlap the other calls; inactive means mostly above about 0.92.
# Experiment: chemical genetic growth profiling, strain panel (AID 1159580);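 further: tested at 20 µM; growth read once vehicle control cultures reached saturation at 30 °C; 1 = growth at the plate median or of vehicle wells; lower values mean less growth of the strain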
# Conditions: growth OD
structure (smiles),measurement,setting,value
CC(=O)N(O)CCCCCNC(=O)CCC(=O)N(O)CCCCCNC(=O)CCC(=O)N(O)CCCCCN,normalized growth,"S. cerevisiae deletion strains, locus YJR066W, strain TOR1, active compounds read low",0.95
same,normalized growth,"S. cerevisiae deletion strains, locus YJR075W, strain HOC1, active compounds read low",1.01
same,normalized growth,"S. cerevisiae deletion strains, locus YKL009W, strain mrt4, active compounds read low",1.01
same,normalized growth,"S. cerevisiae deletion strains, locus YKL068W, active compounds read low",1.05
same,normalized growth,"S. cerevisiae deletion strains, locus YKL085W, strain MDH1 (second series), active compounds read low",1.02
same,normalized growth,"S. cerevisiae deletion strains, locus YKL085W, strain MDH1, active compounds read low",1.02
same,normalized growth,"S. cerevisiae deletion strains, locus YKL160W, strain elf1, active compounds read low",0.998
same,normalized growth,"S. cerevisiae deletion strains, locus YKL190W, strain CNB1, active compounds read low",1.01
same,normalized growth,"S. cerevisiae deletion strains, locus YKR001C, strain vps1, active compounds read low",0.966
same,normalized growth,"S. cerevisiae deletion strains, locus YKR026C, strain gcn3, active compounds read low",1.03
same,normalized growth,"S. cerevisiae deletion strains, locus YKR091W, strain srl3, active compounds read low",1.01
same,normalized growth,"S. cerevisiae deletion strains, locus YLL001W, strain dnm1, active compounds read low",0.991
same,normalized growth,"S. cerevisiae deletion strains, locus YLL026W, active compounds read low",0.997
same,normalized growth,"S. cerevisiae deletion strains, locus YLL041C, strain sdh2, active compounds read low",1
same,normalized growth,"S. cerevisiae deletion strains, locus YLR027C, strain aat2, active compounds read low",1
same,normalized growth,"S. cerevisiae deletion strains, locus YLR039C, strain RIC1, active compounds read low",0.997
same,normalized growth,"S. cerevisiae deletion strains, locus YLR058C, strain SHM2, active compounds read low",1.01
same,normalized growth,"S. cerevisiae deletion strains, locus YLR102C, strain apc9, active compounds read low",1.03
same,normalized growth,"S. cerevisiae deletion strains, locus YLR113W, strain HOG1, active compounds read low",1.14
same,normalized growth,"S. cerevisiae deletion strains, locus YLR221C, strain rsa3, active compounds read low",1.04
same,normalized growth,"S. cerevisiae deletion strains, locus YLR258W, strain gsy2, active compounds read low",1.02
same,normalized growth,"S. cerevisiae deletion strains, locus YLR262C, strain YPT6 (second series), active compounds read low",0.995
same,normalized growth,"S. cerevisiae deletion strains, locus YLR262C, strain YPT6, active compounds read low",1.08
same,normalized growth,"S. cerevisiae deletion strains, locus YLR268W, strain sec22, active compounds read low",0.981
same,normalized growth,"S. cerevisiae deletion strains, locus YLR320W, strain mms22, active compounds read low",1.07
same,normalized growth,"S. cerevisiae deletion strains, locus YLR330W, strain CHS5, active compounds read low",1.01
same,normalized growth,"S. cerevisiae deletion strains, locus YLR342W, strain FKS1 (second series), active compounds read low",0.854
same,normalized growth,"S. cerevisiae deletion strains, locus YLR342W, strain FKS1, active compounds read low",0.958
same,normalized growth,"S. cerevisiae deletion strains, locus YLR357W, strain rsc2, active compounds read low",0.882
same,normalized growth,"S. cerevisiae deletion strains, locus YLR370C, strain arc18, active compounds read low",1
same,normalized growth,"S. cerevisiae deletion strains, locus YLR371W, strain rom2, active compounds read low",1.02
same,normalized growth,"S. cerevisiae deletion strains, locus YLR384C, strain iki3, active compounds read low",0.991
same,normalized growth,"S. cerevisiae deletion strains, locus YLR418C, strain cdc73, active compounds read low",0.864
same,normalized growth,"S. cerevisiae deletion strains, locus YML016C, strain PPZ1, active compounds read low",1.01
same,normalized growth,"S. cerevisiae deletion strains, locus YML032C, strain rad52, active compounds read low",1.06
same,normalized growth,"S. cerevisiae deletion strains, locus YML120C, strain ndi1, active compounds read low",0.993
same,normalized growth,"S. cerevisiae deletion strains, locus YML124C, strain tub3, active compounds read low",1.03
same,normalized growth,"S. cerevisiae deletion strains, locus YMR058W, strain fet3, active compounds read low",1.02
same,normalized growth,"S. cerevisiae deletion strains, locus YMR078C, strain ctf18, active compounds read low",1.04
same,normalized growth,"S. cerevisiae deletion strains, locus YMR125W, strain sto1, active compounds read low",1.06
same,normalized growth,"S. cerevisiae deletion strains, locus YMR129W, active compounds read low",1.01
same,normalized growth,"S. cerevisiae deletion strains, locus YMR205C, strain PFK2, active compounds read low",1.03
same,normalized growth,"S. cerevisiae deletion strains, locus YMR223W, strain ubp8, active compounds read low",0.998
same,normalized growth,"S. cerevisiae deletion strains, locus YMR231W, strain pep5, active compounds read low",0.983
same,normalized growth,"S. cerevisiae deletion strains, locus YMR307W, strain GAS1, active compounds read low",0.809
same,normalized growth,"S. cerevisiae deletion strains, locus YNL067W, strain RPL9B, active compounds read low",0.999
same,normalized growth,"S. cerevisiae deletion strains, locus YNL071W, strain lat1, active compounds read low",1.04
same,normalized growth,"S. cerevisiae deletion strains, locus YNL128W, strain TEP1, active compounds read low",1.01
same,normalized growth,"S. cerevisiae deletion strains, locus YNL153C, strain GIM3, active compounds read low",0.99
same,normalized growth,"S. cerevisiae deletion strains, locus YNL183C, strain NPR1, active compounds read low",0.995
same,normalized growth,"S. cerevisiae deletion strains, locus YNL209W, strain ssb2, active compounds read low",0.917 (active)
same,normalized growth,"S. cerevisiae deletion strains, locus YNL233W, strain BNI4, active compounds read low",0.987
same,normalized growth,"S. cerevisiae deletion strains, locus YNL248C, strain rpa49, active compounds read low",1.08
same,normalized growth,"S. cerevisiae deletion strains, locus YNL250W, strain rad50, active compounds read low",1.08
same,normalized growth,"S. cerevisiae deletion strains, locus YNL271C, strain bni1, active compounds read low",0.978
same,normalized growth,"S. cerevisiae deletion strains, locus YNL298W, strain CLA4, active compounds read low",1
same,normalized growth,"S. cerevisiae deletion strains, locus YNL307C, strain MCK1, active compounds read low",1.03
same,normalized growth,"S. cerevisiae deletion strains, locus YNL322C, strain KRE1 (second series), active compounds read low",1.01
same,normalized growth,"S. cerevisiae deletion strains, locus YNR049C, strain mso1, active compounds read low",1.01
same,normalized growth,"S. cerevisiae deletion strains, locus YNR052C, strain pop2, active compounds read low",1.01
same,normalized growth,"S. cerevisiae deletion strains, locus YOL012C, strain htz1",1.51
same,normalized growth,"S. cerevisiae deletion strains, locus YOL147C, strain pex11, active compounds read low",1.02
same,normalized growth,"S. cerevisiae deletion strains, locus YOR001W, strain rrp6, active compounds read low",0.96
same,normalized growth,"S. cerevisiae deletion strains, locus YOR061W, strain CKA2, active compounds read low",0.996
same,normalized growth,"S. cerevisiae deletion strains, locus YOR069W, strain VPS5, active compounds read low",1.01
same,normalized growth,"S. cerevisiae deletion strains, locus YOR070C, strain gyp1, active compounds read low",1.01
same,normalized growth,"S. cerevisiae deletion strains, locus YOR080W, strain dia2, active compounds read low",0.996
same,normalized growth,"S. cerevisiae deletion strains, locus YOR083W, strain WHI5, active compounds read low",0.958
same,normalized growth,"S. cerevisiae deletion strains, locus YOR106W, strain vam3, active compounds read low",0.844 (active)
same,normalized growth,"S. cerevisiae deletion strains, locus YOR136W, strain idh2, active compounds read low",1.03
same,normalized growth,"S. cerevisiae deletion strains, locus YOR144C, strain elg1, active compounds read low",1.02
same,normalized growth,"S. cerevisiae deletion strains, locus YOR184W, strain ser1, active compounds read low",0.999
same,normalized growth,"S. cerevisiae deletion strains, locus YOR231W, strain MKK1, active compounds read low",1.04
same,normalized growth,"S. cerevisiae deletion strains, locus YOR265W, strain rbl2, active compounds read low",1
same,normalized growth,"S. cerevisiae deletion strains, locus YOR270C, strain vph1, active compounds read low",0.964
same,normalized growth,"S. cerevisiae deletion strains, locus YOR290C, strain snf2, active compounds read low",1.02
same,normalized growth,"S. cerevisiae deletion strains, locus YOR316C, strain cot1, active compounds read low",1.04
same,normalized growth,"S. cerevisiae deletion strains, locus YPL051W, strain arl3, active compounds read low",1.07
same,normalized growth,"S. cerevisiae deletion strains, locus YPL078C, strain atp4, active compounds read low",0.985
same,normalized growth,"S. cerevisiae deletion strains, locus YPL106C, strain sse1, active compounds read low",0.953
same,normalized growth,"S. cerevisiae deletion strains, locus YPL240C, strain hsp82, active compounds read low",1.01
same,normalized growth,"S. cerevisiae deletion strains, locus YPL256C, strain CLN2, active compounds read low",1.09
same,normalized growth,"S. cerevisiae deletion strains, locus YPR119W, strain clb2, active compounds read low",1.04
same,normalized growth,"S. cerevisiae deletion strains, locus YPR141C, strain kar3, active compounds read low",1.05
same,normalized growth,"S. cerevisiae deletion strains, locus YPR163C, strain tif3, active compounds read low",1.03
same,normalized growth,"S. cerevisiae deletion strains, locus YPR167C, strain met16, active compounds read low",1.04
same,normalized growth,"S. cerevisiae deletion strains, strain wtn01, active compounds read low",0.998
same,normalized growth,"S. cerevisiae strains, strain wild type, active compounds read low",1.01
